Experimental data: PubChem BioAssay AID1209 (Sanford-Burnham Center for Chemical Genomics, 2008)
Out of some 190,000 compounds screened, about 810 (0.43%) were called active. No stated cut-off is given here; in the data, active means inhibition above about 50%; inactive means the rest. The list comes from a sample in which actives are over-represented; it also holds similar structures and randomly drawn compounds.

biological target: Mannose-6-phosphate isomerase (Homo sapiens) (UniProt P34949); test: inhibitors of human PMI, primary screen, biochemical, fluorescence intensity, coupled assay (AID 1209); details: purified PMI enzyme, at 20 µM, stronger effect = higher value;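 further: plate controls were DMSO vehicle for no effect and wells lacking substrate for full effect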
Sequence (P34949 whole entry, looked up): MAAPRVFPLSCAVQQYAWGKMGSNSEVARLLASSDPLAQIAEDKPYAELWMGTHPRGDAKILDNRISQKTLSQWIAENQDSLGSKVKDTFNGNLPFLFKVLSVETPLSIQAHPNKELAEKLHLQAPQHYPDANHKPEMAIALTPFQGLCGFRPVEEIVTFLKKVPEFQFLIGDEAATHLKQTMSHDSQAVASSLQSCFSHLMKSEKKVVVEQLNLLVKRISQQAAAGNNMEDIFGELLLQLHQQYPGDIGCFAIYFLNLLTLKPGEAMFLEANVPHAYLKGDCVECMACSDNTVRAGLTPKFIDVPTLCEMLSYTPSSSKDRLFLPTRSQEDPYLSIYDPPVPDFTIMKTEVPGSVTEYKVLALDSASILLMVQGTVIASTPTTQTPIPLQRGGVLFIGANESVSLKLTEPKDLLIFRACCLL

Compound	inhibition
O=C(O)CCC(=O)NNC(=O)CCC(=O)Nc1ccccc1	13.6% (inactive)
NC(=S)N/N=C/c1ccccc1	11.4% (inactive)
Cc1ccccc1C(=O)NCCc1nnc(SCC(=O)Nc2nc(-c3ccccc3)cs2)n1C	-0.8% (inactive)
Cc1ccc(N=c2ssnc2Cl)cc1	75.1% (active)
COc1ccccc1NS(=O)(=O)c1cc(NC(=O)C2CCCC2)ccc1N1CCOCC1	55.7% (active)
COc1cc(/C=C2\CC/C(=C\c3cc(OC)c(OC)c(OC)c3)C2=O)cc(OC)c1OC	4.2% (inactive)
CC(=O)Nc1ccc(N/C(C)=C/C(=O)c2cccnc2)cc1	-7.3% (inactive)
Cn1c(=O)n(Cc2ccc(F)cc2)c(=O)c2c1nc1n2CCCN1C1CCCCC1	6% (inactive)
CC(C)OC(=O)c1cccc(C(=O)Oc2ccccc2)n1	-3.1% (inactive)
COc1ccc(C2CN=NC23CCCc2ccccc2C3=O)cc1 (stereo not given)	3.1% (inactive)
CC1CCCN(Cc2c(O)ccc3c(=O)c(-c4nc5ccccc5s4)c(N)oc23)C1 (stereo not given)	6.9% (inactive)
COC(=O)c1ccc(C(=O)OC)c(NC(=O)CN2CCCCC2)c1	4.7% (inactive)
O=C(CCNc1ccccc1)c1cccc([N+](=O)[O-])c1	56.8% (active)
Cn1c(-c2cccc(Br)c2)n[nH]c1=O	-8.4% (inactive)
COc1ccc(-c2nc(CN3CCC(c4ccccc4)CC3)c(C)o2)cc1OC	12.5% (inactive)
Cc1nnc(Sc2cc(NCCCO)c([N+](=O)[O-])c3nonc23)s1	31.1% (inactive)
Cc1ccc(C(=O)Nc2ccc(N3CCN(S(C)(=O)=O)CC3)cc2)cc1	0.4% (inactive)
CCCn1nnnc1NC(=O)c1cc(Cl)ccc1Cl	13.1% (inactive)
COc1ccc(NC(=O)C(c2ccccc2)N(C)C(=O)CNC(C)=O)cc1 (stereo not given)	-1.1% (inactive)
COc1ccc(NC(=S)NCC2CCN(c3ccc(OC)cc3)C2)cc1 (stereo not given)	49.3% (inactive)
COc1ccc(-c2cc(=O)c3cc(OC)ccc3o2)cc1	-5% (inactive)
COc1ccccc1NS(=O)(=O)c1cc(NC(=O)C(C)C)ccc1N1CCCCC1	41.2% (inactive)
O=C(c1nn2c(C(F)(F)F)cc(-c3cccs3)nc2c1Cl)N1CCCc2ccccc21	-11.4% (inactive)
O=C1CCCN2N=C(SCC(=O)Nc3nccs3)SC2=N1	-3.6% (inactive)
COC(=O)[C@@]1(Cc2ccc(OC)cc2)[C@H]2c3cc(C(=O)N4CCCC4)n(Cc4ccc(C)o4)c3C[C@H]2CN1C(=O)c1ccccc1	9.2% (inactive)

Compound	inhibition
c1ccc2c(c1)nc(N1CCN(C3CCCCC3)CC1)c1nnnn12	4.7% (inactive)
COc1ccc(-c2nn[nH]n2)cc1OC	-5% (inactive)
CN=c1scc(-c2ccccc2F)n1/N=C/c1ccc[nH]1	-16.2% (inactive)
COc1ccc(Cc2noc(-c3ccc(OC)c(OC)c3)n2)cc1OC	1.8% (inactive)
CN(/N=C/c1ccc(Br)o1)C1=NS(=O)(=O)c2ccccc21	-7.5% (inactive)
O=C(CSc1nc2c(sc3ccccc32)c(=O)n1Cc1ccccc1)NCC1CCCO1 (stereo not given)	15.3% (inactive)
CC(C)(C(=O)O)n1cncn1	-17.9% (inactive)
CCOC(=O)Cc1csc(NC(=O)NC2(C(F)(F)F)Oc3ccccc3O2)n1	22.4% (inactive)
CCc1cccc(CC)c1NC(=O)c1cc(CN2C(=O)c3ccccc3C2=O)ccc1OC	3% (inactive)
COc1ccc2nc(NNC(=O)C3COc4ccccc4O3)sc2c1 (stereo not given)	-43.9% (inactive)
COC(=O)Cc1c(C(=O)OC)nnn1-c1ccc(OC(F)(F)F)cc1	-7.2% (inactive)
COC(=O)c1ccc2c(=O)n(-c3ccccc3F)c(=S)[nH]c2c1	-15.3% (inactive)
COc1ccccc1C(=O)Nc1ccc(N2CCCCC2)cc1	-4.3% (inactive)
O=C(NC(NC(=O)c1ccccc1)C(=O)c1ccccc1)c1ccccc1	109% (active)
CO[C@H]1C=CO[C@@]2(C)Oc3c(C)c(O)c4c(O)c(c5c(nc6cc(C)ccn65)c4c3C2=O)NC(=O)C(C)=CC=C[C@H](C)[C@H](O)[C@@H](C)[C@@H](O)[C@@H](C)[C@H](OC(C)=O)[C@@H]1C	13.9% (inactive)
COCCNC(=O)c1ccc(CN2CCOCC2)cc1	-8.4% (inactive)
CCOc1ccc(NC(=S)Nc2cccnc2)cc1	27.8% (inactive)
Cc1ccc(-c2nnc(-c3ccc(NC(=O)c4ccco4)cc3)o2)cc1	75.9% (active)
Cc1ccc2c(c1)sc(C)[n+]2CCCS(=O)(=O)[O-]	9.6% (inactive)
Cc1ccc(-n2c(N)c(C(=O)N3CCOCC3)sc2=S)cc1	36.2% (inactive)
Oc1cccc(/C=N/Nc2cc(N3CCCC3)nc(N3CCCC3)n2)c1	41.2% (inactive)
O=C(NNC(=O)C1C2CCC(C2)C1C(=O)O)c1cccc(Cl)c1 (stereo not given)	-7.9% (inactive)
Cc1cccc(S(=O)(=O)Nc2cccc3c2C(=O)c2ccccc2-3)c1	10.6% (inactive)
O=C(c1ccccc1)c1coc2c1C(=O)c1ccccc1C2=O	-42.6% (inactive)
CCN(CCC(=O)Nc1cc(OC)cc(OC)c1)Cc1ccccc1	6.5% (inactive)

Compound	inhibition
CCCCN(CC)c1nc(N)c2c(N)nc(OCC)cc2c1C#N	37.5% (inactive)
CC1CCN(CC(=O)N2c3ccccc3CC2C)CC1 (stereo not given)	-23.2% (inactive)
OCC[n+]1ccc(/C=C/c2c[nH]c3ccccc23)cc1	2.7% (inactive)
O=C(Cc1csc(NC(=O)c2ccc(F)cc2)n1)NO	0.3% (inactive)
O=C1CCCC/C1=C/Nc1ccc2c(c1)OCO2	-14.5% (inactive)
Cc1oc2c(c1C(=O)O)C(=O)c1ccccc1C2=O	-55.2% (inactive)
CC(=O)Nc1cccc(C(=O)O)n1	6.7% (inactive)
Nc1cc(-c2ccncc2)c[nH]c1=O	50.4% (active)
N#Cc1c(SCC(N)=O)nc(-c2ccccc2)c2c1CCCC2	-2.9% (inactive)
Cc1ccc(-c2ccc(/C=N/N=C3/NC(=O)C(CC(=O)O)S3)o2)c([N+](=O)[O-])c1 (stereo not given)	30.5% (inactive)
COc1ccccc1NS(=O)(=O)c1cccc(NC(=O)c2ccc3ccccc3n2)c1	17.4% (inactive)
COc1ccc(C2NC(=O)NC3=C2CCc2ccccc23)cc1 (stereo not given)	70.7% (active)
CC(=O)N1CCN(C(=S)c2ccc(-c3ccc(Cl)cc3)o2)CC1	63.9% (active)
CCOC(=O)c1sc(NC(=O)CSc2nnnn2-c2ccccc2)c(C(=O)OCC)c1C	14.3% (inactive)
CCOC(=O)c1sc(=S)n(-c2ccc(F)c(F)c2)c1N	27% (inactive)
COc1cc(C(=O)O/N=C2\C=CC(=O)C(C)=C2)cc(OC)c1OC	50.7% (active)
O=C(COC(=O)c1cc(Cl)ccc1Cl)NCCN1C(=O)CSC1=O	0.7% (inactive)
CC(C)(Cc1ccc(O)cc1)NC(=O)CC(=O)N=Nc1c(O)[nH]c2cc(Br)ccc12	51.6% (active)
Cc1csc(NC(=O)C2CCCN(S(=O)(=O)c3ccc4c(c3)oc(=O)n4C)C2)n1 (stereo not given)	13.4% (inactive)
CN1CCc2nc(SCC(=O)Nc3cccc(F)c3)c(C#N)c(-c3cccs3)c2C1	35% (inactive)
Cc1ccc(-c2nnc(N3CCN(c4ccccn4)CC3)c3ccccc23)cc1	10.5% (inactive)
COc1cc2c(C(=O)OCCN(C)C)c(CSc3ccccc3)n(C)c2cc1Br	3.3% (inactive)
COc1ccc(N2C(=O)/C(=C/N(C)C)NC2=S)cc1	6.1% (inactive)
COc1ccc(-c2cc(=O)c3c(O)c(OC)c(O)cc3o2)cc1	0.6% (inactive)
Oc1ccc(/C=N/N(Cc2ccccc2)c2ccccc2)c(O)c1O	76.6% (active)

Compound	inhibition
O=C(Nc1ncc(Cl)cc1Cl)c1c(F)cccc1Cl	-15.8% (inactive)
COc1cc(C2C3=C(CC(C)(C)CC3=O)OC3=C2C(=O)CC(C)(C)C3)cc([N+](=O)[O-])c1O	0.1% (inactive)
C/C(=C\C(=O)c1cccnc1)Nc1ccc(C(=O)O)cc1	81% (active)
O=C(/C=C/c1ccc(O)c(O)c1)c1ccc(S(=O)(=O)N2CCCCCC2)cc1	66% (active)
Cc1sc(NC(=O)c2ccccc2)c(C(=O)NCCN(C)C)c1C	-8.6% (inactive)
CCCn1nnnc1NCc1ccc(F)cc1	-4.6% (inactive)
COc1ccc(/C(O)=C2\C(=O)C(=O)N(CCN(C)C)C2c2cc(OC)c(OC)c(OC)c2)c(C)c1 (stereo not given)	-21.3% (inactive)
CC1CCCN(CCC(=O)c2ccc(Br)cc2)C1 (stereo not given)	60.1% (active)
O=C1c2ccccc2C(=O)c2c1oc(C(F)(F)F)c2C(=O)c1ccccc1	-31.5% (inactive)
COc1ccc(CC(=O)Nc2ccc(S(=O)(=O)NCC3CCCO3)cc2)cc1 (stereo not given)	2.9% (inactive)
CCOC(=O)Cc1csc(NC(=O)CSc2nnc(-c3ccc(F)cc3)o2)n1	-5.5% (inactive)
O=C1Nc2ccc([N+](=O)[O-])cc2C1=Nc1cccc(CO)c1	56.8% (active)
CN(C)c1cccc(C(=O)NCC2CCCO2)c1 (stereo not given)	9.2% (inactive)
Cc1ccc(S(=O)(=O)NC(N)=NCCc2ccc(Cl)cc2)cc1C	15.4% (inactive)
N#Cc1ccc(N=c2ssnc2Cl)cc1	81.2% (active)
Cc1ccccc1NC(=O)C1c2cccc[n+]2CC(=O)N1Cc1ccc2c(c1)OCO2 (stereo not given)	-17.8% (inactive)
O=[N+]([O-])c1nn(-c2ccccc2)n(O)c1=NCCc1ccccc1	-5.6% (inactive)
C=CCn1c(SCC(=O)Nc2nc(C)cs2)nnc1C(NC(=O)c1ccccc1)C(C)C (stereo not given)	5.4% (inactive)
NC(=S)N/N=C/c1ccccc1[N+](=O)[O-]	24.6% (inactive)
O=C(Nc1ccccc1Cl)N1CCN(C/C=C/c2ccccc2)CC1	-2% (inactive)
Nc1ccc(-n2cnc3cc([N+](=O)[O-])ccc32)cc1	53.9% (active)
COc1cc(C(=O)ON=C2C(C)=CC(=O)C=C2C)cc(OC)c1OC	59.4% (active)
CC(OC(=O)c1ccc2ncsc2c1)C(=O)NCc1ccccc1 (stereo not given)	15.5% (inactive)
O=C(OCc1cc2ccccc2[nH]c1=O)C1CCCCC1	-2.3% (inactive)
COc1ccc(OC)c(C2CC(=O)N3CN(c4ccccc4)CSC3=C2C#N)c1 (stereo not given)	2.2% (inactive)
